# Measurements published in PubChem BioAssay (EPA / NIEHS).
# Results filed as inconclusive are left out. Active and inactive are the calls of the source. The calls were made as follows, unless noted: active = hit-call score of the fitted dose curve at least 0.9, where 1 is the maximum; inconclusive = response in the unintended direction; inactive = score below 0.9.
# Target: PGR (gene 5241) (UniProt P06401)
# Test: TOX21_PR_LUC_Followup_Agonist: Tox21 HEK293 Progesterone Receptor (PR) Agonism Luciferase Follow-Up Assay (AID 2283937; active = hit-call score of the fitted dose curve at least 0.9, where 1 is the maximum; inactive = score below 0.9)
# Description: TOX21_PR_LUC_Followup is a secondary assay for specificity for the TOX21_PR_BLA_Agonist assay. To differentiate true PR agonists from cytotoxic substances, this follow up assay is multiplexed with a cell viability assay.TOX21_PR_LUC_Followup_Agonist is one of one assay component(s) measured or calculated from the TOX21_PR_LUC_Followup assay. It is designed to make measurements of luciferase induction, a form of inducible reporter, as detected with bioluminescence signals by CellTiter-Glo Luciferase-coupled ATP quantitation technologyData from the assay component TOX21_PR_LUC_Followup_Agonist was analyzed into 1 assay endpoint. This assay endpoint, TOX21_PR_LUC_Followup_Agonist, was analyzed in the positive analysis fitting direction relative to DMSO as the negative control and baseline of activity. Using a type of inducible reporter, gain-of-signal activity can be used to understand changes in the reporter gene as they relate to the gene NR3C3. Furthermore, this assay endpoint can be referred to as a primary readout, because the performed assay has only produced 1 assay endpoint. To generalize the intended target to other relatable targets, this assay endpoint is annotated to the nuclear receptor target family, where the subfamily is steroidal.
# Quality Control Precautions: Maintain cells below 85-90% confluence in culture medium. For assay purpose, the cells should be cultured in assay medium with 10% charcoal stripped FBS for 5 days with alternate day medium changed to fresh medium. […] Then 4 uL of ONE-Glo reagent (Promega, Madison, WI) was added to each plate using a BioRAPTR Flying Reagent Dispenser (FRD) workstation (Beckman Coulter, Indianapolis, IN, USA) and luminescence was quantified on a ViewLux (PerkinElmer, Shelton, CT) plate reader after 30 min incubation at room temperature.
# Chain of PGR (gene 5241) (P06401 whole entry, looked up): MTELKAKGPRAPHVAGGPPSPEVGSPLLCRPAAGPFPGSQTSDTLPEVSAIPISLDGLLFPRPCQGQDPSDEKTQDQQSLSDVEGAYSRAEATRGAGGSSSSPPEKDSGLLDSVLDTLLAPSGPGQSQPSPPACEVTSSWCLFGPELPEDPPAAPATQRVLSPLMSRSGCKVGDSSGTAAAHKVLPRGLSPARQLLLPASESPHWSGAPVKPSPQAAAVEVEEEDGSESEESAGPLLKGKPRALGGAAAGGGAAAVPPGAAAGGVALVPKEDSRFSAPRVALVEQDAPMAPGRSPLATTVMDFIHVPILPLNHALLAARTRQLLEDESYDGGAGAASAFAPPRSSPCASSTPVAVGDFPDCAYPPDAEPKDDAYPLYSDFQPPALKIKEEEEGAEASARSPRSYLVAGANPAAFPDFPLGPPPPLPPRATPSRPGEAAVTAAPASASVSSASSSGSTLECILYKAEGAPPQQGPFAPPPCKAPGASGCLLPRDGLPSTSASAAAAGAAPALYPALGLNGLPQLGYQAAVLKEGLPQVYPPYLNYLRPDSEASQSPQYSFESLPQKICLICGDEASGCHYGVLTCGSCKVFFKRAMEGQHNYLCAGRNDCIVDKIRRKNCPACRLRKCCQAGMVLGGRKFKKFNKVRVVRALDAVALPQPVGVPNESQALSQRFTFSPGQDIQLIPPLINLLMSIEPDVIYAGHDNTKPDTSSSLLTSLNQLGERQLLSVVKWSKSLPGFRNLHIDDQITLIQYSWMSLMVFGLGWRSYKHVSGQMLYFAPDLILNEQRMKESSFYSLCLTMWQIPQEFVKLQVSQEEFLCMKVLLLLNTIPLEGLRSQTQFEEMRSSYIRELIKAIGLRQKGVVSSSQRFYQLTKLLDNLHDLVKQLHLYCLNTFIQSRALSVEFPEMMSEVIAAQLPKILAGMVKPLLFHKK
Structure (SMILES),AC50,outcome
CCC(=O)O[C@H]1CC[C@H]2[C@@H]3CCC4=CC(=O)CC[C@]4(C)[C@H]3CC[C@]12C,6.3 µM (active),
CC(C)(O)C(=O)Nc1ccc([N+](=O)[O-])c(C(F)(F)F)c1,,inactive
N#Cc1ccc(N(CC(N)=O)CC(F)(F)F)cc1C(F)(F)F,,inactive

# Target: PGR (gene 5241) (UniProt P06401)
# Test: TOX21_PR_LUC_Followup_Antagonist: Tox21 HEK293 Progesterone Receptor (PR) Antagonism Luciferase Follow-Up Assay (AID 2283938);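 also: curve fitted upward as signal gain over DMSO baseline despite antagonist label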
# Procedure, shortened: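 Luminescence from ONE-Glo reagent, measured after 30 min at room temperature, served as readout. Cells (HEK293 carrying PR-A-luc) had been treated 16 h at 37C with DMSO-dissolved compounds. Activity was fitted against DMSO controls.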
Structure (SMILES),outcome,AC50
COc1ccc(O)c(C(C)(C)C)c1,inactive,
CC(C)(c1ccccc1)c1ccc(O)cc1,,35.3 µM (active)
Clc1ccc(C(c2ccccc2Cl)C(Cl)(Cl)Cl)cc1 (centres undefined),,15.6 µM (active)
CCCCCCCCCc1ccc(O)cc1,inactive,
CCC(=O)O[C@H]1CC[C@H]2[C@@H]3CCC4=CC(=O)CC[C@]4(C)[C@H]3CC[C@]12C,inactive,
ClC(Cl)=C(c1ccc(Cl)cc1)c1ccc(Cl)cc1,,21.6 µM (active)
Oc1ccc(C(c2ccc(O)cc2)(C(F)(F)F)C(F)(F)F)cc1,,54.7 µM (active)
ClC1=C(Cl)[C@]2(Cl)[C@@H]3[C@@H]4C[C@@H]([C@H]5O[C@@H]45)[C@@H]3[C@@]1(Cl)C2(Cl)Cl,,18.2 µM (active)
C[C@]12CCC(=O)C=C1CC[C@@H]1[C@@H]2CC[C@@]2(C)[C@H]1CC[C@]2(C)O,inactive,
C[C@]12CCC(=O)C=C1CC[C@@H]1[C@@H]2CC[C@]2(C)C(=O)CC[C@@H]12,inactive,
N#Cc1ccc(N(CC(N)=O)CC(F)(F)F)cc1C(F)(F)F,,46.1 µM (active)
